High-throughput results (PubChem)
Pf growth 96h: Primary qHTS for delayed death inhibitors of the malarial parasite plastid, 96 hour incubation; 6.9% of 320,000 active; Potency, µM (doses to about 28.7 µM), actives largely listed as inhibitors; AID 504834, 2011; P. falciparum luciferase reporter growth, 96 h; active = well fitted inhibition curve with a large enough effect; inconclusive = small, poorly fitted or top-dose-only effect, or another doubt; inactive = no such curve, though single readings can be large or run the other way
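Readout is luminescence from an integrated firefly luciferase in P. falciparum. Red cells, 2% hematocrit and 0.05% parasitemia final, were cultured with compound through two parasite generations (96 hours) at 37 C, 5% CO2.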
SARS PLpro yeast: qHTS of Yeast-based Assay for SARS-CoV PLP. Potency, µM (highest dose often 32.9 µM), actives largely listed as activators. S. cerevisiae expressing SARS-CoV PLpro, growth rescue. AID 485353, 2010. 0.19% of 330,000 active; note: nearly all actives have a fitted effect of over 55% in size
Pf growth 48h: Primary qHTS for delayed death inhibitors of the malarial parasite plastid, 48 hour incubation; P. falciparum luciferase growth in erythrocytes, 48 h; Potency, µM (doses to about 28.7 µM), actives largely listed as inhibitors; 5.9% of 310,000 active; AID 504832, 2011; active = well fitted inhibition curve with a large enough effect; inconclusive = small, poorly fitted or top-dose-only effect, or another doubt; inactive = no such curve, though single readings can be large or run the other way
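Here the parasites carry a stable luciferase gene and grow inside erythrocytes in Albumax-based RPMI medium with compound for one erythrocytic cycle. Activity is scored as loss of luminescent signal.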
NS1 inh: qHTS Assay for Inhibitors of Influenza NS1 Protein Function | Potency, µM (highest dose often 46.1 µM) | 0.4% of 270,000 active; note: actives are rising curves; nearly all actives have a fitted effect of over 50% in size
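In this qHTS, NS1 from influenza A is expressed in budding yeast, where it slows growth. Cells are switched from glucose to 2% galactose medium (pH 6.0, -URA), treated with compound, and growth recovery is read at OD600.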
A number is an active result; . = inactive; ? = inconclusive; / = no result shown. Compounds with a hit are over-represented: about 10% of the library has one in this group of screens. Unless noted, calls come from the whole dose curve.

SMILES | Pf growth 96h | SARS PLpro yeast | Pf growth 48h | NS1 inh
C[C@H](CO)N1C[C@H](C)[C@@H](CN(C)S(=O)(=O)c2cccs2)Oc2c(NS(=O)(=O)c3cn(C)cn3)cccc2C1=O | / | . | / | /
Cc1ccc(-c2cc(C(F)F)n3ncc(C(=O)NN4CCCCC4)c3n2)cc1 | . | . | ? | .
CC1(C)Cc2c(C#N)c(SCCC#N)nc(N3CCOCC3)c2CO1 | ? | . | ? | .
CC(C)CCNc1nc2c(c(=O)n(Cc3cccc(F)c3)c(=O)n2C)n1C | 12µM | . | ? | .
CNC(=O)COC(=O)c1c2c(nc3ccccc13)CCC2 | ? | . | 13µM | .
Cc1ccc2c(c1)c1c(n2CC(O)Cn2c(C)nc3ccccc32)CCCC1 (configuration not stated) | . | . | / | .
Cc1ccccc1OCc1nnc(SCC(=O)Nc2ccc3nc(SCC(=O)Nc4ccccc4)sc3c2)n1C | 10µM | . | 13µM | .
O=C(O)c1ccc2c(=O)[nH]c(CCl)nc2c1 | 13.1µM | . | ? | /
Cc1ccc(C2(c3ccccc3)NC(=O)N(CC(=O)NC3CCCCC3)C2=O)cc1C (configuration not stated) | ? | . | ? | /
Nc1nc(CSC(=S)N2CCN(c3ccccc3)CC2)nc(Nc2ccc(F)cc2)n1 | 12µM | . | ? | .
C#CCSC1=C(C#N)C(c2cccs2)C(C(=O)OCC)=C(C)N1 (configuration not stated) | . | . | 10.4µM | .
Brc1cc2c(cc1Cn1c(-c3cncs3)nc3ccccc31)OCO2 | ? | . | ? | .
CC(C)Cn1c(N)c(C(=O)COC(=O)c2ccc(F)cc2)c(=O)n(C)c1=O | . | . | . | /
COc1ccc2cc(C(=O)C3CCCN(Cc4ccccn4)C3)ccc2c1 (configuration not stated) | . | . | 9.3µM | .
CC(C)(C)C1CCC(=NOC(=O)c2ccc(F)cc2)CC1 (configuration not stated) | 10.4µM | . | ? | /
Cc1cccc(C(=O)NCC(=O)OCc2nc(N)nc(Nc3ccccc3C)n2)c1 | / | . | / | /
N#Cc1cc2c(cc1NC(=O)CCn1cnnn1)OCO2 | ? | . | . | .
COc1c(Cl)cc(C(=O)NCc2ccco2)cc1Cl | ? | . | . | .
O=C(NCCc1ccc(F)cc1)c1ccc(Cl)c(S(=O)(=O)N2CCOCC2)c1 | 11.7µM | . | 9.28µM | /
OCC1(Cc2ccccc2C(F)(F)F)CCN(Cc2ccccc2)CC1 | ? | . | 12µM | .
COc1cccc(C(C(=O)NC(C)(C)C)N(Cc2ccc(F)cc2)C(=O)CCC(=O)Nc2cc(C)on2)c1OC (configuration not stated) | ? | . | 13µM | .
O=C(NCc1ccccc1Br)c1ccncc1 | . | . | . | .
CCOC(=O)C1=C(C)Nc2sc(C(=O)c3ccc(F)cc3)c(N)c2C1c1ccc(C(=O)OC)cc1 (configuration not stated) | 4.65µM | . | 7.38µM | ?
COCCn1c(-c2cccc([N+](=O)[O-])c2)nc2c1c(=O)[nH]c(=O)n2Cc1ccccc1 | 12µM | . | ? | .
CC1CCN(CCc2nc3cc(NC(=O)Nc4ccccc4)ccc3n2C)CC1 | ? | . | 6.6µM | .
SMILES | Pf growth 96h | SARS PLpro yeast | Pf growth 48h | NS1 inh
Cc1n[nH]c(=O)c2c(NC(=O)CSc3nncn3C(C)C)oc(C)c12 | . | . | . | /
CCOC(=O)c1ccccc1NC(=O)CSc1nc(N)cc(N)n1 | 12µM | . | . | .
COc1ccc(S(=O)(=O)N(C)CC(=O)N2CCCCC2)cc1Cl | ? | . | . | .
CC1(C)CC(=O)C2=C(C1)N1C(=C(C#N)C2c2ccc(Cl)cc2)N=C(N)c2ccccc21 (configuration not stated) | 13.1µM | . | ? | .
Cc1ccc(C(=O)Nc2cccc(S(=O)(=O)N(C)c3ccccc3)c2)o1 | 13.1µM | . | 8.28µM | /
COC(=O)C(O)(c1ccc2c(c1)CCCN2)C(F)(F)F (configuration not stated) | 8.28µM | . | / | .
COc1ccccc1CNC(=O)c1ccc(S(=O)(=O)N2CCCC2)cc1 | . | . | . | .
NS(=O)(=O)c1cccc(NC(=O)COc2ccc([N+](=O)[O-])cc2)c1 | . | . | 9.28µM | /
COc1cc(Cc2nccc3cc(OC)c(OC)cc23)c(NC(C)=O)cc1OC | . | . | . | ?
Cn1ccsc1=NC(=O)c1cccc(OC(F)F)c1 | . | . | / | .
CCN(CC)c1ccc(C(=O)N/N=C/c2ccccc2OC(F)F)cc1 | ? | 8.91µM | 10.4µM | /
CCc1nnc(NC(=O)CSc2nc3cc(OC)c(OC)cc3cc2C)s1 | ? | . | ? | .
CCC(C)(C)NC(=O)C(c1cccc(OC)c1OC)N(Cc1ccc(OC)cc1)C(=O)CCC(=O)Nc1cc(C)on1 (configuration not stated) | . | . | 8.3µM | .
NS(=O)(=O)c1ccc(NC(=O)/C=C/c2cn(-c3ccccc3)nc2-c2cccc(Cl)c2)cc1 | . | . | 10.4µM | ?
COc1ccc(-n2nc(C(=O)NCC(=O)Nc3cc(OC)c(OC)c(OC)c3)c3ccccc3c2=O)cc1Cl | . | . | ? | .
COc1ccc(-c2sc(Nc3ccccc3)n[n+]2-c2ccc(F)cc2)c(C)c1C | 10µM | . | ? | .
C=CCN(Cc1ccc(Cl)s1)C(=O)c1ccc(F)c(S(=O)(=O)N2CCOCC2)c1 | / | . | / | /
O=C(O)c1ccc(N=Nc2c(O)[nH]c3ccc(Br)cc23)cc1 | 5.2µM | . | ? | .
COC(=O)C1=C(C)N=C2SC(C#N)=C(N)N2C1c1cc(OC)c(OC)c(OC)c1 (configuration not stated) | ? | . | ? | .
O=C(ON=C1CCN(S(=O)(=O)c2ccccc2)CC1)c1ccc(F)cc1 | . | . | . | .
CC(C)(C)n1cc(C(=O)c2ccccc2)cc1-c1ccccc1 | ? | . | 12µM | .
CCOc1ccc(OCC)c(NC(=O)C2CCCN(c3ncccn3)C2)c1 (configuration not stated) | . | . | . | .
CNS(=O)(=O)c1cc(-c2nnc(Nc3ccc(NC(C)=O)cc3)c3ccccc23)ccc1C | ? | . | 10µM | .
COc1ccc(CCNC(=O)c2ccc(S(=O)(=O)N(C)c3ccccc3)cc2)cc1OC | ? | . | ? | .
CCCCCCSc1ccc(-c2nc3ccc(C)cn3c2NC2CCCCC2)cc1 | 13µM | . | 9.3µM | /
SMILES | Pf growth 96h | SARS PLpro yeast | Pf growth 48h | NS1 inh
CC(CCc1ccccc1)NC(=O)CCCCCNc1nc(=S)[nH]c2ccccc12 (configuration not stated) | ? | . | ? | /
O=c1oc2c(CN3CCCCC3)c(O)ccc2cc1-c1nc2ccccc2[nH]1 | 10µM | . | ? | .
COc1ccc(CNc2cccc3[nH]c(C(F)(F)F)nc23)cc1 | . | . | 1.65µM | .
CCCCn1c(N)c(N(CC(C)C)C(=O)c2oc3c(Cl)cccc3c2C)c(=O)[nH]c1=O | . | . | ? | /
CC(C)c1ccc(S(=O)(=O)N2CCCCC2)cc1 | ? | . | . | /
CCCS(=O)(=O)N1CCC(C(=O)NCCCOCC)CC1 | 15µM | . | . | .
CCCC(C)C1(CC)C(=O)NC(=Nc2ccccc2OC)NC1=O (configuration not stated) | 10.4µM | . | . | .
O=C(c1cccc(C(F)(F)F)c1)c1c[nH]c(C(=O)NCCCN2CCOCC2)c1 | ? | . | ? | /
CCCN(CCC)Cc1c(C(=O)N/N=C/c2c[nH]c3ccccc23)nnn1-c1nonc1N | 9.28µM | . | . | .
CCN1CCN(C(=O)/C(=C/c2cccs2)NC(=O)c2ccc(C)c(C)c2)CC1 | . | . | . | .
